Data on 17 compounds can be found in PubChem BioAssay.

The AC50 is the concentration at which the activity in the assay is half-maximal.

Test [1] in a line: sensitizers of A549 cells to miR-34 induction, primary screen, imaging, A549 dox-inducible miR-34, nuclei and caspase counts (AID 1347080). The conditions noted are these: A549 miR-34 inducible, Hoechst nuclei count, 48 h.
A short description of test [2]: modifiers of HSF1 nuclear foci, imaging, Selleck Cancer Library (AID 1347162; in the data active = plate-normalised HSF1 focus index below about 0.46). The conditions noted are these: human cells, at 10 µM; SSMD: measured here: HSF1 foci SSMD mean; cell count: measured here: cell number; plate-normalised HSF1 focus index: stronger effect = lower value.
A short description of test [3]: phospholipid biosynthesis inhibitors in animal cells, primary screen, cell-based, LOPAC library, screen 4 (AID 1347384; call rule not given here). Conditions: phospholipid biosynthesis inhibition screen, at 10 µM.
Test [4] in a line: survival rescue of mitochondrial mutant cells in low glucose, primary screen, MELAS cybrids, Rieske KO mouse fibroblasts, CellTiter-Glo (AID 1508586;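 active = mean z-score across replicates of 1.96 or higher in either the MELAS or the Rieske mutant cell line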;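 also: z relative to plate mean and SD of compound and empty wells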). For orientation: In ATP-based viability assays light output follows the ATP content of the culture.
Test [5] deals with NAD(+) hydrolase SARM1 (Homo sapiens) (UniProt Q6SZW1). Description: SARM1 TIR NADase inhibitors, cell lysate, NAD-Glo luminescence (AID 1508614;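 active = compound whose remaining NAD level is above about 45 nM, limit read from the data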;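 also: higher remaining NAD means stronger inhibition of SARM1 NADase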). Conditions: SAM-TIR HEK293T lysate NADase, at 1 µM, stronger effect = higher value.
In test [6] the target is Mitogen-activated protein kinase 7 (Homo sapiens) (UniProt Q13164). The experiment in a line: ERK5 transactivation activators in reporter cells, primary screen, cell-based, HTS (AID 1508626;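 active = luciferase signal above three times the same-plate solvent-only control wells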;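 also: luciferase driven by Gal4-ERK5 fusion binding five Gal4 sites before minimal TATA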). The conditions noted are these: HeLa Gal4-ERK5 transactivation, 18 h, at 5 µM, stronger effect = higher value.
The nature of test [7]: viability rescue of complex I mutant cybrids, primary screen, cell-based, galactose medium, ATP luminescence (AID 1645843;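 active = z-score of at least 1.8 in each of two replicates, scored against plate mean and spread of sample wells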;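 also: positive z means more ATP and so rescue of galactose-driven cybrid death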). Conditions: complex I mutant cybrid cells, 72 h, stronger effect = higher value.
The nature of test [8]: SU-DIPG-VI glioma cell viability, MIPE4.0 library, CellTiter-Glo luminescence, qHTS (AID 1347066; cut-off not given, nearly all actives have AC50 up to about 30 µM;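 also: cells exposed to compound for 48 hours before readout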). Conditions: CellTiter-Glo ATP luminescence.
The nature of test [9]: inhibitors of Cryptococcus chitosan production, flow cytometry, Cibacron Brilliant Red staining (AID 1347148; call rule not given here;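 also: compound exposure lasted three days at 37 degrees C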). The conditions noted are these: Cryptococcus neoformans chitosan, stronger effect = lower value; at 10 µM unless noted. (In general: A flow cytometer gives signals particle by particle.)
The nature of test [10]: SU-DIPG-XXV glioma cell viability, MIPE5.0 library, qHTS (AID 1347068; cut-off not given, nearly all actives have IC50 up to about 30 µM). (Quantitative high-throughput screening tests each substance at several concentrations.)
The nature of test [11]: JHH-DIPG-1 glioma cell viability, MIPE5.0 library, CellTiter-Glo luminescence, qHTS (AID 1347067; cut-off not given, nearly all actives have AC50 up to about 26 µM;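 also: cells exposed to compound for 48 hours before readout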). The conditions noted are these: JHH-DIPG-1 glioma viability, CellTiter-Glo ATP luminescence.
[12] abbreviates: stronger effect = lower value, cell number ratio, induced over uninduced.
Where [13] appears, read: measured here: relative caspase fold change +Dox/-Dox.
Where [14] appears, read: measured here: total cells with miR-34 induction, stronger effect = lower value.
The mark [15] stands for this setting: measured here: total cells without miR-34 induction.
[16] abbreviates: MELAS cybrid survival, CellTiter-Glo 48 h, stronger effect = higher value.
[17] abbreviates: Rieske KO mouse fibroblast survival, CellTiter-Glo 72 h.

Where “and” joins values, the source holds several entries; their conditions need not be identical. Equal values may be shown once. Records with an inconclusive call do not appear. Where a structure was tested more than once in an assay, its records may differ in their call. Calls of active or inactive are those of the source.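 The calls were made as follows, unless noted: active = compounds whose cell count with miR-34 switched on is under 0.7 times the count with it off; inactive = the rest.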

Mitogen-activated protein kinase 7 (Homo sapiens), sequence (Q13164 whole entry, looked up, the tested form may be a part): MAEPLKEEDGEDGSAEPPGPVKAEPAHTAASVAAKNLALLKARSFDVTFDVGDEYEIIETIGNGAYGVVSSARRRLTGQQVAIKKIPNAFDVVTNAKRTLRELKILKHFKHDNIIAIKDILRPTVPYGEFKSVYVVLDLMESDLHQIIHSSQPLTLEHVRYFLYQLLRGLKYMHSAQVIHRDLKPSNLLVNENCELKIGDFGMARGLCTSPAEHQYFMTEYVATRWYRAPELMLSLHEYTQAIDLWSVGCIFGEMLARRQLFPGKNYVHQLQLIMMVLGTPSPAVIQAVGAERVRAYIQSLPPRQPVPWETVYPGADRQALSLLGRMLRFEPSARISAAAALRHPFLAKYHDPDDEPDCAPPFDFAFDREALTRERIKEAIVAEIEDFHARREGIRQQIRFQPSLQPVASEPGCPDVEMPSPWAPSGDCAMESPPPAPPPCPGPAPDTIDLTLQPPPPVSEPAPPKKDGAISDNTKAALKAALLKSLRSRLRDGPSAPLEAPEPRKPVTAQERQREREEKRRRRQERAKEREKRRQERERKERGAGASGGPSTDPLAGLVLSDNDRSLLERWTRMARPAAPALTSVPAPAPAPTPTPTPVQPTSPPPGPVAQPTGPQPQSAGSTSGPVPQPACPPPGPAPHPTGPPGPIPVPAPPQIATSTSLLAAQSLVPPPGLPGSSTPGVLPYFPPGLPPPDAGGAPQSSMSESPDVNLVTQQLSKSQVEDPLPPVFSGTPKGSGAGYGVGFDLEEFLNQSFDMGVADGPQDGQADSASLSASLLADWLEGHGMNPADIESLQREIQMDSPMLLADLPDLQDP
NAD(+) hydrolase SARM1 (Homo sapiens), sequence (Q6SZW1 whole entry, looked up, the tested form may be a part): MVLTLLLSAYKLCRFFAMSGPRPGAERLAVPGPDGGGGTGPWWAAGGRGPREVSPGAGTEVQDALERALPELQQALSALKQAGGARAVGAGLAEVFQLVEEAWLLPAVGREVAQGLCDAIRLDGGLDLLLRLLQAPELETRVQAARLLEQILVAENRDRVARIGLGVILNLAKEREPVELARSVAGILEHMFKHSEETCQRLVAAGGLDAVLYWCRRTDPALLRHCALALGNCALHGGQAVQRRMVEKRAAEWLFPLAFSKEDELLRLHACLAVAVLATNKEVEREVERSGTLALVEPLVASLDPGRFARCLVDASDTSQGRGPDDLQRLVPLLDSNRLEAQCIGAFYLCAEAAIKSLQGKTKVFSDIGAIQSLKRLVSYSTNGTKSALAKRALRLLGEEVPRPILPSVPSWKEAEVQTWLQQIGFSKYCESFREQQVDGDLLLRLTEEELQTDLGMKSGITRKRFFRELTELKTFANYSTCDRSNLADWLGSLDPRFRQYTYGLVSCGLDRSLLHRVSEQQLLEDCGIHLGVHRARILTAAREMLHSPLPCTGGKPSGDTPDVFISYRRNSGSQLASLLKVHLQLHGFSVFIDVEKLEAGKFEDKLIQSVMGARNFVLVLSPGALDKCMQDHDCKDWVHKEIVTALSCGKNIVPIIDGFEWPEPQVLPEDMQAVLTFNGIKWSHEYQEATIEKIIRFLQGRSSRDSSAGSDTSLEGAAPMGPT

Take `C[C@]12CC[C@@H]3c4ccc(O)cc4CC[C@H]3[C@@H]1CCC2=O`: the fold change is 0.96 (inactive) and 0.932 (inactive) and 0.881 (inactive) in test [1] (setting [12]); 1.22 and 1.44 and 1.06 in [1] (setting [13]). Besides, the cell count was 9000 and 8450 and 7620 in test [1] (setting [14]); 9370 and 9060 and 8650 in [1] (setting [15]); 6870 in [2]. In test [2], the SSMD is 2.44. In addition, the plate-normalised HSF1 focus index in test [2] was 1.13 (inactive). Besides, the call in test [3] was inactive. The z-score was 0.711 (inactive) and 0.373 (inactive) in test [4] (setting [16]); 0.46 and -0.298 in test [4] (setting [17]); -0.23 (inactive) and -0.335 (inactive) in test [7]. Further, in test [5], the remaining NAD was 10 nM (inactive). The luciferase signal in test [6] was 28 AU (inactive).

For the compound `CN(C)[C@@H]1C(=O)C(C(N)=O)=C(O)[C@@]2(O)C(=O)C3=C(O)c4c(O)ccc(Cl)c4[C@@H](O)[C@H]3C[C@@H]12`, the fold change in test [1] (setting [12]) is 1 (inactive) and 0.852 (inactive) and 0.887 (inactive); in test [1] (setting [13]), 0.853 and 1.42 and 3.05. The cell count was 2520 and 7990 and 10000 in test [1] (setting [14]); 2520 and 9380 and 11300 in test [1] (setting [15]). Besides, the compound was classed as inactive in test [3]. The z-score was 0.25 (inactive) in test [4] (setting [16]), -1.49 in test [4] (setting [17]) and 2.89 (active) in test [7]. In addition, the remaining NAD in test [5] is 10 nM (inactive). In addition, the luciferase signal in test [6] was 36 AU (inactive).

In the case of `CC1(C)O[C@H]2CC(=O)OC[C@]23[C@H]2CC[C@@]4(C)[C@H](c5ccoc5)OC(=O)[C@H]5O[C@]54[C@]2(C)C(=O)C[C@@H]13`, in test [8], the compound was classed as inactive. Further, the luciferase signal in test [6] was 80 AU (inactive).

For `CCCc1c(OCCCCc2nn[nH]n2)ccc(C(C)=O)c1O`, the fold change in test [1] (setting [12]) is 0.952 (inactive) and 0.923 (inactive) and 1.01 (inactive); in test [1] (setting [13]), 1 and 1.28 and 1.02. For the same compound, the cell count in [1] (setting [14]) is 9490 and 5900 and 5660; in test [1] (setting [15]), 9970 and 6400 and 5590. The fold fluorescence in test [9] is 4.57 (inactive). In test [7], the z-score was 2.16 (active).

For the compound `CC(=O)OC(C)C[N+](C)(C)C` (configuration not stated), the fold change in test [1] (setting [12]) was 0.996 (inactive) and 0.9 (inactive) and 0.916 (inactive); in [1] (setting [13]) it was 1.55 and 1.24 and 1.41. Also, the cell count in [1] (setting [14]) is 9370 and 9670 and 11300; in [1] (setting [15]), 9400 and 10700 and 12300. Moreover, the result in test [3] was inactive. Besides, the z-score in [4] (setting [16]) is -0.509 (inactive); in test [4] (setting [17]), 0.138; in test [7], 0.455 (inactive). Besides, the remaining NAD in test [5] was 10 nM (inactive). In addition, in test [6], the luciferase signal was 104 AU (inactive).

For `CCOC(=O)O[C@]1(C(=O)OCCl)CC[C@H]2[C@@H]3CCC4=CC(=O)C=C[C@]4(C)[C@H]3[C@@H](O)C[C@@]21C`, in test [10], the outcome was inactive. In addition, the z-score is 0.475 (inactive) in test [4] (setting [16]) and 0.287 in test [4] (setting [17]).

As to `CC(=O)N[C@@H](CS)C(=O)O`, the fold change in test [1] (setting [12]) was 1.05 (inactive) and 0.885 (inactive) and 0.922 (inactive); in [1] (setting [13]), 0.401 and 1.12 and 0.735. The cell count in test [1] (setting [14]) is 10500 and 7510 and 10400; in [1] (setting [15]) it was 9960 and 8480 and 11200. Besides, the outcome in test [3] was inactive. The z-score in [4] (setting [16]) is -0.217 (inactive) and 0.201 (inactive); in test [4] (setting [17]), 0.862 and -0.824; in [7], 0.55 (inactive). In addition, the remaining NAD in test [5] is 10 nM (inactive). Besides, the luciferase signal in [6] was 40 AU (inactive).

Regarding `CCCCC(=O)O[C@]1(C(=O)CO)[C@@H](C)C[C@H]2[C@@H]3CCC4=CC(=O)C=C[C@]4(C)[C@@]3(F)[C@@H](O)C[C@@]21C`, the outcome in [11] and in test [10] was inactive. Moreover, in test [5], the remaining NAD was 10 nM (inactive). Moreover, the luciferase signal in [6] was 80 AU (inactive).

Take `CS(=O)(=O)Nc1ccc([N+](=O)[O-])cc1Oc1ccccc1`: the result in [10] and in [3] was inactive. Further, the fold fluorescence in [9] was 4.45 [at 162.2 µM] (inactive). Besides, the z-score is -0.305 (inactive) and 0.634 (inactive) and -0.303 (inactive) in [4] (setting [16]); 1.18 and 0.441 and -0.993 in test [4] (setting [17]); 1.54 (inactive) and 2.81 (active) and 0.735 (inactive) in [7]. For the same compound, the remaining NAD in test [5] is 10 nM (inactive). In test [6], the luciferase signal is 60 AU (inactive).

Regarding `O=C(O)[C@@H]1[C@H]2C[C@H]3c4[nH]c5ccccc5c4CCN3C[C@@H]2CC[C@@H]1O`, the fold change in test [1] (setting [12]) is 0.933 (inactive); in test [1] (setting [13]), 1.33. Further, the figures for the cell count in test [1] (setting [14]) and in test [1] (setting [15]) were 7540 and 8080, respectively.

For the compound `C[C@H]1c2cccc(O)c2C(O)=C2C(=O)[C@]3(O)C(O)=C(C(N)=O)C(=O)[C@@H](N(C)C)[C@@H]3[C@@H](O)[C@@H]21`, the fold change in [1] (setting [12]) is 0.948 (inactive) and 0.723 (inactive) and 0.815 (inactive); in [1] (setting [13]), 0.896 and 4.48 and 1.65. Also, the cell count in [1] (setting [14]) was 1440 and 3910 and 7870; in test [1] (setting [15]) it was 1520 and 5410 and 9650. Besides, the compound was classed as inactive in [3]. Besides, the z-score in [4] (setting [16]) is 0.0416 (inactive) and -0.292 (inactive); in test [4] (setting [17]), -2.32 and -1.86; in [7] it was 2.63 (active) and 2.23 (active). Besides, in test [5], the remaining NAD is 10 nM (inactive). In [6], the luciferase signal was 64 AU (inactive).

Regarding `O=C1Nc2ccc(Cl)cc2[C@@](C#CC2CC2)(C(F)(F)F)O1`, the AC50 in [11] is 20.9 µM (active). In addition, the fold change in [1] (setting [12]) was 0.73 (inactive) and 0.903 (inactive); in test [1] (setting [13]), 1.52 and 0.886. The cell count in test [1] (setting [14]) was 6400 and 6960; in test [1] (setting [15]), 8760 and 7710. The z-score in test [4] (setting [16]) is 1.16 (inactive) and -1.54 (inactive); in test [4] (setting [17]) it was 0.346 and 0.0528; in test [7], -1.77 (inactive) and -2 (inactive).

Consider `Nc1nc(F)nc2c1ncn2[C@@H]1O[C@H](CO)[C@@H](O)[C@@H]1O`, for which the outcome in test [11] was inactive. For the same compound, the fold change in test [1] (setting [12]) was 1.1 (inactive) and 1.04 (inactive); in test [1] (setting [13]) it was 0.763 and 0.78. Further, the cell count in [1] (setting [14]) was 2060 and 1630; in [1] (setting [15]), 1870 and 1560; in test [2] it was 6840. Further, the SSMD in [2] was 0.111. The plate-normalised HSF1 focus index in test [2] is 1.01 (inactive). Also, the z-score was 4.36 (active) in test [4] (setting [16]); 1.07 in test [4] (setting [17]); 0.045 (inactive) and -0.22 (inactive) in test [7].

Take `Cc1nccn1CC1CCc2c(c3ccccc3n2C)C1=O` (configuration not stated): the result in test [8] was inactive. Moreover, the z-score in test [4] (setting [16]) is -0.478 (inactive) and 0.555 (inactive) and 0.267 (inactive); in [4] (setting [17]), 0.23 and 0.514 and 0.91; in [7], 0.415 (inactive) and 0.495 (inactive) and 0.69 (inactive). Besides, the remaining NAD in test [5] is 10 nM (inactive).

For the compound `CNS(=O)(=O)Cc1ccc2[nH]cc(CCN(C)C)c2c1`, the outcome in test [8] was inactive. For the same compound, the z-score in [4] (setting [16]) was -0.261 (inactive) and 0.654 (inactive) and -0.798 (inactive); in [4] (setting [17]), -0.042 and 0.351 and -0.245; in test [7], 0.385 (inactive) and 0.365 (inactive) and 0.755 (inactive). Also, the remaining NAD in [5] was 10 nM (inactive).

For the compound `CC(=O)OCC1=C(C(=O)O)N2C(=O)[C@@H](NC(=O)Cc3cccs3)[C@H]2SC1`, the fold change in test [1] (setting [12]) is 1.04 (inactive) and 0.943 (inactive) and 0.907 (inactive); in test [1] (setting [13]) it was 2.01 and 1.12 and 1.53. Also, the cell count in test [1] (setting [14]) is 10600 and 8990 and 11000; in test [1] (setting [15]), 10300 and 9530 and 12100. Moreover, the outcome in test [3] was inactive. Also, the z-score is -0.988 (inactive) in test [4] (setting [16]), -1.16 in test [4] (setting [17]) and 0.015 (inactive) in test [7]. For the same compound, the remaining NAD in [5] is 10 nM (inactive). Further, the luciferase signal in [6] was 52 AU (inactive).

As for `O=C(O)CN1C(=O)c2cccc3cccc(c23)C1=O`, the fold change in [1] (setting [12]) was 0.898 (inactive) and 0.959 (inactive) and 0.946 (inactive); in test [1] (setting [13]) it was 1.04 and 0.818 and 2.08. Also, the cell count in test [1] (setting [14]) is 5450 and 8540 and 11100; in [1] (setting [15]), 6060 and 8900 and 11700. The fold fluorescence in [9] was 3.97 [at 195.9 µM] (inactive). In [5], the remaining NAD was 13 nM (inactive). Besides, in test [6], the luciferase signal is 44 AU (inactive). In addition, in test [7], the z-score is 0.415 (inactive).
